Test results reported in PubChem BioAssay AID624352 (Sanford-Burnham Center for Chemical Genomics, 2012).
Hit rate of the full screen: of about 360,000 compounds, about 2,600 (0.72%) were called active.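 Rule for the calls: active = inhibition of the luminescence signal of 40% or more relative to plate controls, in a single-dose primary screen at 18.75 µM; inactive = the rest.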 This excerpt belongs to a sample that is enriched for actives.

Test: blockers of HIF-2a driven luciferase – luminescence, 786-0 RCC cells, primary screen (AID 624352)
Details: 786-0 RCC cells HIF-2a reporter, overnight, at 18.8 µM, active compounds read high

| Structure (SMILES) | inhibition |
| --- | --- |
| O=C(O)c1ccc(N/N=C/c2ccc3ncccc3c2)cc1 | 54.5% (active) |
| CC(C)(C)C1CCC(C(=O)Nc2cccnc2)CC1 (stereo not drawn) | 10% (inactive) |
| Cc1ccc(CS(=O)(=O)CCC(=O)NC2CC2)cc1 | 11.4% (inactive) |
| COc1ccc(C2C(C#N)=C(N)Oc3n[nH]c(C)c32)cc1CN1CCN(c2ccc(F)cc2)CC1 (stereo not drawn) | 16.6% (inactive) |
| Cc1ccc(S(=O)(=O)N(C)CC(=O)N2CCc3ccccc32)cc1 | -0.159% (inactive) |
| O=C(CSc1c2c(nc3ccc(Cl)cc13)CCCC2)NCc1ccco1 | 17.8% (inactive) |
| Cc1coc2c(O)cc3c(c12)OC1(N2CCCCC2)C(=O)NCCCC31 (stereo not drawn) | 56.7% (active) |
| O=S(=O)(N/N=C\c1cccn1-c1ccccc1)c1ccc2ccccc2c1 | 9.64% (inactive) |
| O=C(CCCN1C(=O)/C(=C/c2ccco2)SC1=S)Nc1ccccc1 | 45.3% (active) |
| CC(C)(C)CC(=O)Nc1nc(C(N)Cc2ccc(C(F)(F)F)cc2)cs1 (stereo not drawn) | 11.1% (inactive) |
| C[C@@H]1CN([C@H](C)CO)C(=O)CCCn2nncc2CO[C@@H]1CN(C)S(=O)(=O)c1cccc(C#N)c1 | 13.2% (inactive) |
| Cc1cccc(C)c1NC(=O)CCS(=O)(=O)c1cccc2nsnc12 | 4.25% (inactive) |
| CC(C)(O)C1=C[N+](=O)CC=C1 | -0.393% (inactive) |
| COc1cc2c(C(=O)O)c(C)n(C)c2c2ccccc12 | -195% (inactive) |
| N#C/C(=C(\O)C(F)(F)F)c1nnc2n1CCCCC2 | 19.1% (inactive) |
| CN(Cc1cccs1)C(=O)CN1C(=O)c2ccccc2S1(=O)=O | -66.1% (inactive) |
| O=C(CCl)N(Cc1cccc([N+](=O)[O-])c1)c1cccc(Cl)c1 | 40.9% (active) |
| CC(C)C(=O)NC(NC(=S)NC1CCS(=O)(=O)C1)C(Cl)(Cl)Cl (stereo not drawn) | -1.77% (inactive) |
| COc1ccc(C(=O)/C=C/Nc2ccccn2)cc1 | 51.6% (active) |
| CCCc1cc(-c2n[nH]c(=S)n2CC)c2ccccc2n1 | 25.6% (inactive) |

| Structure (SMILES) | inhibition |
| --- | --- |
| CC(C)(C)OC(=O)N/N=C/c1ccc(C(=O)O)cc1 | 4.48% (inactive) |
| Cc1ccc(CCCOC(=O)C[N+]2(C)CCCCC2)cc1 | 1.23% (inactive) |
| CC(C)[C@H](NC(=O)c1ccccc1F)C(=O)Nc1cccc(S(=O)(=O)N2CCOCC2)c1 | 6.68% (inactive) |
| Cc1ccc(CNC(=O)COC(=O)C2CCC2)cc1 | 2.35% (inactive) |
| O=C(CCc1nnc2ccc(NCc3ccco3)nn12)Nc1cc(F)ccc1F | -0.521% (inactive) |
| O=C(/C=C/c1ccc(Cl)c([N+](=O)[O-])c1)c1ccc(O)cc1 | 79% (active) |
| Cc1ccc(NC(=O)COC(=O)CN2CCCCCC2=O)c(C)c1 | 11.4% (inactive) |
| NS(=O)(=O)c1cccc(NC(=O)COC(=O)c2cc([N+](=O)[O-])ccc2N2CCCC2)c1 | 25.4% (inactive) |
| COc1cc(C2C(C(=O)c3sc(C)nc3C)=C(O)C(=O)N2CCN(C)C)cc(OC)c1OC (stereo not drawn) | 17.5% (inactive) |
| COc1cc(C=NC2CCCCC2)ccc1O | 2.1% (inactive) |
| Cc1ccc(OCC(=O)NC(C)c2ccccc2)c([N+](=O)[O-])n1 (stereo not drawn) | 17.9% (inactive) |
| CC(C)c1ccc2c(c1)c(SC(C)(C)C)c(CC(C)(C)C(=O)O)n2Cc1ccc(Cl)cc1 | -26.8% (inactive) |
| Cc1cc(C)n(C(=O)CCNC(=O)c2ccccc2Cl)n1 | 5.47% (inactive) |
| Cc1ccc(N2CC(C(=O)N3CCC4(CC3)CC(=O)c3ccccc3O4)CC2=O)cc1C (stereo not drawn) | 2.59% (inactive) |
| COc1ccc(-c2oc3ncn(Cc4ccco4)c(=N)c3c2-c2ccc(OC)cc2)cc1 | 8.92% (inactive) |
| Cc1c(NC(=O)C(C)OC(=O)c2cc3c4ccccc4n(C)c3s2)c(=O)n(-c2ccccc2)n1C (stereo not drawn) | 4.75% (inactive) |
| CC(=O)Nc1ccc(CC#N)cc1 | 18.5% (inactive) |
| CN1OC[C@@H]2CN(S(=O)(=O)c3cccc4ccccc34)[C@H](c3ccc(N4CCCCC4)cc3)C[C@@H]21 | 7.35% (inactive) |
| CC1(C(=O)NS(=O)(=O)C2CC2)CCCN(C(=O)CSc2ccccc2)C1 (stereo not drawn) | 6.93% (inactive) |
| N#C/C(=C/c1cccc([N+](=O)[O-])c1)c1nnc2n1CCCCC2 | 40.7% (active) |

| Structure (SMILES) | inhibition |
| --- | --- |
| Cc1cc(C(=O)COC(=O)CNC(=O)c2ccc(F)cc2)c(C)n1Cc1ccco1 | -47.3% (inactive) |
| C/C(N)=C(/C#N)C(=O)COC(=O)C1CCN(C(=O)c2ccc(Cl)cc2)CC1 | 8.64% (inactive) |
| CCN(C(=O)CSc1nnnn1-c1ccccc1OC)C1CCS(=O)(=O)C1 (stereo not drawn) | -1.01% (inactive) |
| FC(F)(F)c1nnc2c3ccccc3c(Cl)nn12 | 16.8% (inactive) |
| c1ccc(-c2cnc(CN3CCN(c4ccccc4)CC3)o2)cc1 | -16.5% (inactive) |
| O=S(=O)([N-]c1nc2ccccc2nc1-[n+]1ccc(Cc2ccccc2)cc1)c1ccc(Br)s1 | 52.2% (active) |
| CC(C)=CCN1CCN(CCCc2ccccc2)CC1CCO (stereo not drawn) | 16.8% (inactive) |
| CN(C)CC(C)(C)CNC(=O)c1cc(Br)cc(Br)c1O | 8.3% (inactive) |
| S=C(c1ccc(-c2ccccc2)o1)N1CCCCC1 | -291% (inactive) |
| COC(=O)c1c(NC(=O)CCCC(=O)O)sc2c1CCCCC2 | 50.8% (active) |
| COc1cccc2c(C)c(C(=O)O)[nH]c12 | 47% (active) |
| CC1Cc2ccccc2N1C1=CC(=O)CC(C)(C)C1 (stereo not drawn) | 9.32% (inactive) |
| COCCNC(=O)Nc1ccc2nc(-c3ccco3)c(-c3ccco3)nc2c1 | 42.3% (active) |
| CC(C)CN(C(=O)c1ccc2c(c1)OCO2)C1CCS(=O)(=O)C1 (stereo not drawn) | 24.2% (inactive) |
| O=C(CCCn1c(=O)oc2ccccc21)Nc1cccnc1 | 2.59% (inactive) |
| CC1CCCN(C(=O)c2ccc3c(c2)C(=O)N(CCC2=CCCCC2)C3=O)C1 (stereo not drawn) | 2.05% (inactive) |
| Cc1c[n+]([O-])ccc1[N+](=O)[O-] | 3.58% (inactive) |
| O=C(CN1CCN(C2CCS(=O)(=O)C2)CC1)N1N=C(c2ccc(Cl)cc2)CC1c1ccco1 (stereo not drawn) | 47.5% (active) |
